The whole screen tested about 69,000 compounds, of which about 8,600 (12%) showed an effect of 50% or more. The sample holds strong results, similar compounds and a random draw of the others, so the mix is not that of the screen.
The compounds below were run on Plasmodium berghei (assay: Screen against P. berghei liver stage (PbLuc), transformed with Luciferase, at 10uM). Settings: tested at 10 uM.
Type: functional, HepG2

Compound | INHIBITION
CN(Cc1cccc(OC(F)(F)F)c1)C(=O)c1ccncc1F | 39.4%
Cc1ccc(CC(=O)N2CCOCC2c2ncon2)cc1 (centres undefined) | 19.4%
COC(=O)CC(c1cccnc1)c1oc(C)cc(=O)c1O (centres undefined) | -14.8%
Cn1ncnc1NS(=O)(=O)c1ccc(F)cc1 | -3.59%
Cc1cccc(NC(=O)c2cnc(C3CCCNC3)cn2)n1 (centres undefined) | 10.4%
CC1c2ncc(Cn3cncn3)n2CCN1C(=O)c1ccccn1 (centres undefined) | 60.9%
COc1ccccc1CCN1CCCC(CN(C)Cc2c[nH]c(C)n2)C1 (centres undefined) | 85.7%
CCc1sc(C(=O)N2CCC(Nc3ccc(C)nn3)CC2)cc1C | 42%
CC(NC(=O)NCCc1nc(C(F)(F)F)cs1)C(=O)N(C)C (centres undefined) | -15.5%
O=S(=O)(C1CC1)N1CCC2(COCc3cnc(-c4cccnc4)nc32)C1 (centres undefined) | 32.1%
c1ccc(N2CCC(NCCc3ccc(-n4cccn4)cc3)CC2)nc1 | -15.3%
NC(=O)C(NCCc1ccc(Cl)s1)c1ccccc1 (centres undefined) | -35.8%
CCn1nc(C)c(CCNC(=O)c2cccc(NCC(=O)O)c2)c1C | 22.3%
CC(C(=O)N1CCn2cncc2C1)N1CCCC1 (centres undefined) | 47.9%
CN1CCOC(C)(C(=O)Nc2nc(C(C)(C)C)cs2)C1 (centres undefined) | 7.5%
Cc1nc(CN2CCCC(Nc3ncnc4c3CCC4)C2)no1 (centres undefined) | 85.1%
CC(C)c1nc2c(n1C)CCN(CC(=O)Nc1ccncc1)C2 | 11.6%
CSc1ccc(CN2CCCC3(CNC(=O)c4ccccc4O3)C2)cc1 (centres undefined) | 73.7%
CN(C)C(=O)N1C[C@H](Oc2ccccn2)[C@H]2OCCC[C@H]21 | -6.32%
O=C(NCCC(O)c1ccoc1)Nc1cccs1 (centres undefined) | 13.8%
COc1ccccc1N1CCCC(NC(=O)Nc2cccnc2)C1 (centres undefined) | 10.7%
OCC1CCCN1c1cc(NCCc2ccsc2)ncn1 (centres undefined) | 66.3%
COCc1nc(N(C)C)ncc1C(=O)OC | 66.5%
CCOCC(=O)N1C[C@@H]2COC[C@]2(c2nc(C)no2)C1 | 63.8%
Cn1ccc(C(=O)NCc2cccc(Cn3ccnc3)c2)cc1=O | 31.4%
CN(C)C(=O)c1cncnc1-c1ccc(CNC(=O)C2CCCO2)cc1 (centres undefined) | 4.615%
COc1ccc(C)cc1NC(=O)C1CSc2ncc(C)c(=O)n2C1 (centres undefined) | 5.36%

Compound | INHIBITION
Cn1cc(CN2C[C@H]3CCC[C@@]3(COc3cccnc3)C2)cn1 | 52.1%
Cn1cnc2c1CCN(Cc1ccc(Cl)c3cccnc13)C2 | 31.1%
COc1ccc(-c2nc(C#N)c(N(C)C)o2)cc1OC | -34.9%
CC(=O)N1CC2(CCN(C(=O)N(C)C)CC2)c2cc(C)ccc21 | 37.8%
Cc1ccnc(OC[C@@]23CCO[C@@H]2CCN(c2ncccn2)C3)n1 | 23.3%
CC(=O)N1CCCC(c2cnc(-c3c(C)nn(C)c3C)cn2)C1 (centres undefined) | 47.8%
CNC(=O)C1CN(C(=O)c2cccnc2)CCN(S(C)(=O)=O)C1 (centres undefined) | 9.25%
Cc1nn(C)c(Cl)c1C1CCCN1C(=O)CCNc1ncccn1 (centres undefined) | -35.7%
COc1ccc(CNCC(O)c2cccc(O)c2)cc1Br (centres undefined) | 14.5%
CSc1nc(N)cc(N2C[C@H]3CC[C@@H](C2)N(Cc2cscn2)C3=O)n1 | 9.4%
c1cnnc(N2CCCC(NCc3ccc(-n4ccnc4)cc3)C2)c1 (centres undefined) | 15.2%
Cc1noc([C@@H]2C[C@H]3OCC[C@H]3N(CC3CCCC3)C2)n1 | 29.9%
CNc1cncc(C2CCN(C(=O)c3coc(C)n3)CC2)n1 | 58%
C[C@H]1CN(CC2CCOCC2)C[C@@]12CCN(Cc1cccnc1)C2=O | 3.81%
COc1ccc(S(=O)(=O)N2CCC(O)(CN(C)C)C2)cc1 (centres undefined) | 38.2%
COc1ccc(CNC(=O)NC2CCN(C)CC2)c(C(F)(F)F)c1 | 33.8%
CNC(=O)CC1COCCN1C(=O)C1(c2ccc(Cl)cc2)CCC1 (centres undefined) | 52.1%
CC(=O)N1CCC(c2cc(C(F)(F)F)n3ccnc3n2)CC1 | -22.6%
c1cnn(CC2CN(c3ncnc4sccc34)CCO2)c1 (centres undefined) | 45%
CCn1ncc2c1CN(C(=O)c1cc(C)oc1C)CC2COC (centres undefined) | -12.1%
CN(Cc1ncnn1C)C(=O)Nc1ccc(OC(F)F)cc1 | 21.2%
COc1ccc(NC(=O)CN2CCS(=O)(=O)CC2)cn1 | -2.55%
O=C(NCC1Cn2nnc(-c3ccoc3)c2CO1)c1ccc[nH]1 (centres undefined) | 27.4%
CCN(C)c1ncnc2c1CCN(C(=O)c1cccn1C)CC2 | 52%
O=C(c1cccnc1)N(Cc1ccncc1)C1CC1 | 14.8%
CC(C)c1nnc2n1CCN(C(=O)c1cnc(C3CC3)s1)C2 | 43.1%
COC(=O)C1(NCC(=O)Nc2cc(C)ccc2OC)CCCCC1 | 5.11%

Compound | INHIBITION
Cc1ccc(NC2(C(=O)NCCCN)CCCC2)cc1 | 53.2%
CC1CN(CC2CCCCC2)CCN1c1ccc2nncn2n1 (centres undefined) | 89.3%
CC(C)n1nc(CN2CCCC2=O)c2c1CN(C(=O)c1ccc[nH]1)C2 | 7.67%
COCCCNc1ncc(-c2cccc(F)c2)c(-c2nccn2C)n1 | 13.7%
CC(=O)NC1CCN(c2cc(-c3ccccc3)nc3c(C)c(C)nn23)C1 (centres undefined) | -3.58%
CC(C)c1cc(C(=O)N2CCC3(CCc4ccccc4C(=O)N3)C2)on1 (centres undefined) | 22.45%
Cc1nc(CSCCC(=O)Nc2cccc(N3CCNC3=O)c2)cs1 | -24.6%
Cc1cc(C2CCCCN2C(=O)c2ccsc2)nc2nccn12 (centres undefined) | 71.3%
Cc1occc(=O)c1OCC(=O)N1CCN(c2cccc(Cl)c2)CC1 | -5.77%
CCN1CCN(C2CCN(Cc3nc(C)c(C)o3)CC2)C1=O | 44.1%
COc1cccc(COCC(=O)N2CCCC(c3ccn[nH]3)C2)c1 (centres undefined) | 45.7%
O=C(NC1CCN(c2ncccc2F)C1)c1cccc(-n2ccnn2)c1 (centres undefined) | -20.8%
Cn1ncc2c(N3CCCN4CCC[C@H]4C3)nc(C(C)(C)C)nc21 | 31.6%
CN(C)C(=O)c1nc(-c2ccc(S(C)(=O)=O)cc2)c2ccccn12 | 17.6%
COc1ccc(CN2CCCN(c3cc(C(N)=O)ccn3)CC2)cc1 | -18.7%
CCOCCCn1c(NC(=O)c2cc(C)on2)nc2ccccc21 | 64.9%
CN1C(=O)CC(C(=O)O)C12CCN(Cc1ccc(Cl)cc1F)CC2 (centres undefined) | 7.84%
CCc1nc(CN2CCCC(N(C)CCn3cccn3)C2)no1 (centres undefined) | 33.7%
CCc1nnc(CNc2ccc(CC(=O)N3CCSCC3)cc2)o1 | 84.2%
O=C(CC1[C@H]2CN(Cc3ccsc3)C[C@@H]12)N1CCCC1 (some centres undefined) | 7.5%
O=C(c1ccncc1)N1CCCn2nnc(Cn3cccn3)c2C1 | 33%
NC(=O)NC(=O)C(c1ccccc1)N1CCN(Cc2ccc(Cl)s2)CC1 (centres undefined) | 50.4%
Cc1csc([C@@H]2C[C@@H]3CCN(Cc4cc(C)on4)C[C@H]3O2)n1 | 26.7%
CCN(C)C(=O)CCC(=O)c1cccs1 | 40.2%
COc1ccc(CNCC(C)Oc2ccccn2)cc1Br (centres undefined) | -33.2%

Reference: ChEMBL document CHEMBL4513216, “Probing the Open Global Health Chemical Diversity Library for Multistage-Active Starting Points for Next-Generation Antimalarials” (ACS Infect Dis, 2020)
